Several values for one entry are separate records, joined by “and”; a condition that tells them apart may be missing. Identical values can stand only once. Records with an inconclusive call do not appear. Where a call stands in place of a potency, no number is given. Unmarked numbers belong to inactive results. Activity calls are given as the source filed them. Calls come from the whole dose curve; as a rule, active = well fitted cell-killing curve with a large enough effect in the repeat runs; inconclusive = weak or mixed curves, or effect the other way; inactive = flat fitted curve, though single readings scatter.
Assay: qHTS RealTime-Glo MT Cell Viability Assay in HEK293 cells - 24 hour (AID 1224886); note: nearly all actives have a fitted effect of over 50% in size; for activity change, negative = cytotoxicity: top concentration of the series differs between compounds
Conditions: RealTime-Glo luminescence; series mostly up to 76.8 µM
Description: National Center for Advancing Translational Sciences [NCATS]
NIH Chemical Genomics Center [NCGC]
U.S. Environmental Protection Agency [EPA]
National Institutes of Environmental Health Sciences [NIEHS]
National Toxicology Program [NTP]
U.S. Food and Drug Administration [FDA]
Measure of cell viability is critical in the cell-base assay. Analysis of cell viability is necessary for the characterization of cell responses to cytotoxic drugs and environmental stress. A RealTime-Glo MT Cell Viability Assay to monitor cell viability in real time of continues cell culture during 40 hours of compound treatment was used to screen Tox21 10K library compounds in Hek293 cells. The RealTime-Glo MT Cell Viability Assay is a nonlytic, homogeneous, bioluminescent method to measure cell viability in real time using a simple, plate-based method. The assay involves adding NanoLuc luciferase and a cell-permeant prosubstrate to cells in culture. Viable cells reduce the proprietary prosubstrate to generate a substrate for NanoLuc luciferase. This substrate diffuses from cells into the surrounding culture medium, where it is rapidly used by the NanoLuc Enzyme to produce a luminescent signal. The signal correlates with the number of viable cells, making the assay well suited for cytotoxicity studies.
Tox21 Assay Protocol Summary:
The mixture of Hek293 cell suspension and reagents were dispensed at 600cells/6 ul/well in 1536-well tissue culture treated black solid bottom plates using a Multidrop dispenser. After the assay plates were incubated at a 37 C/5% CO2 incubator for 5 hours, 23 nL of compounds dissolved in DMSO, positive and negative controls was transferred to the assay plate by a pintool work station. The plates were incubated at 37 C for 40 hours. The luminescence intensity were measured at 0h, 8h, 16h, 24h, 32h and 40h time points using ViewLux plate reader during compound treatment.
Potency is the fitted concentration of half-maximal effect.

SMILES | Potency | activity change, negative = cytotoxicity
CC(C(=O)O)c1ccc2c(c1)[nH]c1ccc(Cl)cc12 (stereo not given) | inactive | 
COc1ccc(-c2coc3cc(O)ccc3c2=O)cc1 | inactive | 
O=C1C(c2[nH]c3ccc(S(=O)(=O)O)cc3c2O)=Nc2ccc(S(=O)(=O)O)cc21 | inactive | 
C=C(CC)C(=O)c1ccc(OCC(=O)O)c(Cl)c1Cl | inactive | 
O=C(O)O |  | -0.471% [at 6.97 µM]
CC(C)(C)NSc1nc2ccccc2s1 | inactive | 
Cc1c2ccccc2c(C)c2c1ccc1ccccc12 | 43.2 µM (active) and 21.9 µM (active) | 
c1ccc(SSc2ccccc2)cc1 | inactive | 
O=C1NC(=O)[C@@H]2CC=CC[C@H]12 | inactive | 
O=C1c2ccccc2C(=O)N1SC1CCCCC1 | 34.6 µM (active) and 34.7 µM (active) | 
O=C(O)[C@H](O)[C@@H](O)[C@H](O[C@@H]1O[C@H](CO)[C@H](O)[C@H](O)[C@H]1O)[C@H](O)CO | inactive | 
CCCCCCCCCCCCCC[N+](C)(C)Cc1ccccc1 | 5.58 µM (active) and 6.74 µM (active) and 5.01 mM (active) | 
O=[N+]([O-])c1cccc(C(F)(F)F)c1 | inactive | 
OC[C@H]1O[C@H](O[C@H]2O[C@H](CO)[C@@H](O)[C@H](O)[C@H]2O)[C@H](O)[C@@H](O)[C@@H]1O | inactive | 
CCCCCCCC/C=C\CCCCCCCCN | 21.3 µM (active) | 
OC[C@@H](O)[C@@H](O)CO | inactive | 
Cc1nc2n(c(=O)c1CCN1CCC(c3noc4cc(F)ccc34)CC1)CCCC2 | 3.38 µM (active) | 
O=C(Oc1ccccc1)Oc1ccccc1 | inactive | 
CCC(CC)C(C)CCOC(C)=O (stereo not given) | inactive | 
CCCC(=O)OCOC(=O)C1=C(C)NC(C)=C(C(=O)OC)C1c1cccc(Cl)c1Cl (stereo not given) | inactive | 

SMILES | Potency | activity change, negative = cytotoxicity
CCCCCCCCCCCCCCCC[N+](C)(C)CC | 8.74 µM (active) and 4.77 µM (active) | 
CCc1cccc(CC)c1NC(=O)CN(CC(=O)O)CC(=O)O | inactive | 
C[C@H]1NCc2cc(-c3ccc4c(=O)c(C(=O)O)cn(C5CC5)c4c3OC(F)F)ccc21 |  | -3.25% [at 15.8 µM]
O=C(O)c1cc(=O)c2ccccc2o1 | inactive | 
CC(CO)Oc1ccccc1 (stereo not given) | inactive | 
CCCCOC(=O)CC | inactive | 
CCC(COC(=O)CCS)(COC(=O)CCS)COC(=O)CCS | inactive | 
Cc1c(N)cccc1C(F)(F)F | inactive | 
c1ccsc1 | inactive | 
Nc1nc(-c2ccccc2)cs1 | inactive | 
C=CC(=O)OCCOC(=O)C=C | 43.6 µM (active) | 
O=C(O)c1cccc(C(F)(F)F)c1 | inactive | 
CCN(CC)C(=O)c1cc(S(=O)(=O)Cc2ccccc2)c(N2CCC(c3ccccc3)CC2)cc1N(CC)CCN(C)C | 13.6 µM (active) | 
CC(CCc1ccccc1)NCC(O)c1ccc(O)c(C(N)=O)c1 (stereo not given) | inactive | 
C=C(C)c1cccc(C(=C)C)c1 | inactive | 
CCCC1CCC(=O)CC1 | inactive | 
O=S(=O)(O)c1ccccc1/C=C/c1ccc(-c2ccc(/C=C/c3ccccc3S(=O)(=O)O)cc2)cc1 | inactive | 
CN1CCN2c3ccccc3Cc3ccccc3C2C1 (stereo not given) | inactive | 
COc1cccc(OC)c1C(=O)O | inactive | 
CCCCCCC1CCCC(=O)O1 (stereo not given) | inactive | 

— PubChem BioAssay (Tox21)
